# Screening results (PubChem BioAssay)
# Six1-Eya2 inh: inhibitors of human Six1/Eya2 interaction | Q15475+O00167 | 0.56% of 360,000 active | AlphaScreen GST-Six1/His-Eya2 binding, biochemical; hits give low values | activity change, % (test concentration not listed); in the data active = activity change below about -65%; inconclusive = mostly about -30% to -63%
#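 AlphaScreen with GST-Six1 and His-Eya2 (5X mix: 250 nM and 500 nM), glutathione donor and nickel acceptor beads; buffer 50 mM Tris pH 8.0, 300 mM NaCl, 1 mM TCEP; 1 h at 37 C in the dark.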
# PKM2 act: PKM2 (human) enzyme activation; purified PKM2, Kinase-Glo ATP luminescence, activation; response scale: 0% is enzyme alone, no compound; Potency, µM (highest dose often 57.5 µM), for the others: at the highest dose activation, hits mostly activators; 0.34% of 260,000 active; AID 1631; also: potency is read from the fitted curve at half-maximal effect; nearly all actives have a fitted effect of over 55% in size
#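 Purified hPK-M2 (>95%) run at intermediate activity with 0.1 mM ADP and 0.5 mM PEP in 50 mM imidazole pH 7.2, KCl, MgCl2; 1 h room temperature. ATP formed read by Kinase-Glo luminescence; normalized to uninhibited and no-enzyme controls.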
# RORgamma inh: blocks mouse ROR gamma transcriptional activity | Potency, µM (highest dose often 53.6 µM), for inactives: top-dose activity change, negative = inhibition, hits mostly inhibitors | Drosophila S2 Gal4-RORgamma UAS-luciferase reporter, 20 h | P51450 | 5.4% of 310,000 active; also: potency is read from the fitted curve at half-maximal effect; nearly all actives have a fitted effect of over 60% in size
# Target sequence (P51450 whole entry, looked up, the tested form may be a part): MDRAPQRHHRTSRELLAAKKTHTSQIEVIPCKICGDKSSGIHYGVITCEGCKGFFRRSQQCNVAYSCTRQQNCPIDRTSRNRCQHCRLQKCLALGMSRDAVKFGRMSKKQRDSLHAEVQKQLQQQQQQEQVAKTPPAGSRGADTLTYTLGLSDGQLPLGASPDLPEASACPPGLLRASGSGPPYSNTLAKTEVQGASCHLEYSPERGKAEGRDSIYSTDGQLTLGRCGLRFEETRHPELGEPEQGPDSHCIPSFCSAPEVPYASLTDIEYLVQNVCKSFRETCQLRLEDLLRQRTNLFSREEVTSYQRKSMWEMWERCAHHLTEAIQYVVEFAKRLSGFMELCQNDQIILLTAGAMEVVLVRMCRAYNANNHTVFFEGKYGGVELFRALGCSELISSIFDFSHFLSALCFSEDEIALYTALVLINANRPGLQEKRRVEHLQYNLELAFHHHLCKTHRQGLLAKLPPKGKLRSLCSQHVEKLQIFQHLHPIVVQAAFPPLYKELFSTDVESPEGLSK
#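 Drosophila S2 cells stably expressing Gal4-DBD/mouse RORγ fusion under metallothionein promoter plus UAS-luciferase; compound 1 h, then 700 uM CuSO4 induction for 20 h at ambient temperature; inhibition read as reduced luminescence.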
# VP16 counter: Gal4-VP16 reporter inhibition counter-screen; Drosophila S2 Gal4-VP16 UAS-luciferase, luminescence, 20 h; Potency, µM (titrated, usually from 53.6 µM), without a hit: at the top dose activity, negative = inhibition, actives largely listed as inhibitors; 3.5% of 310,000 active; AID 2546;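 also: Gal4-VP16 expression switched on by copper sulfate through the metallothionein promoter; potency is read from the fitted curve at half-maximal effect; nearly all actives have a fitted effect of over 50% in size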
# CtBP-E1A inh: CtBP/E1A binding inhibition. AlphaScreen GST-E1A/His-CtBP binding, 1536-well; hits give low values. activity change, % (test concentration not listed). 0.49% of 340,000 active; in the data active = activity change below about -65%; inconclusive = mostly about -30% to -63%
#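 Homogeneous bead-based format: GST-tagged E1A captured on glutathione donor beads, His-tagged CtBP on nickel acceptor beads; compounds precede bead addition by 2 h at 37 °C.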
# An asterisk follows results filed as active; ? = inconclusive; nt = no result shown; [ ] = another dose, or the depositor's remark. Shown are actives, neighbours in structure and some others; about 5.6% of the full set was active somewhere. Unless noted, calls follow the shape of the dose curve; as a rule, active = well fitted curve in the direction sought with a large enough effect; inconclusive = small, poorly fitted or top-dose-only effect, or another doubt; inactive = no such curve, though single readings can be large; an effect the other way counts as inactive or inconclusive. % is scaled to controls: 0 for no effect and ±100 for the full control effect.
SMILES,Six1-Eya2 inh,PKM2 act,RORgamma inh,VP16 counter,CtBP-E1A inh
N/C(=N\c1nc2ccccc2o1)NC(=O)c1ccccc1Br,-0.1,2.0%,0.891µM*,-32.2%,3.9
Cc1ccc(CN2CC(C(=O)Nc3nnc(SCc4c(Cl)cccc4Cl)s3)CC2=O)cc1 (stereo unspecified),4.6,-10.5%,?,-4.4%,2.4
COc1ccc(C(=O)/C=C/c2ccccc2)cc1,nt,nt,?,-7.0%,nt
CC(C)CC(N)c1csc(Nc2ccccn2)n1 (stereo unspecified),-83.3*,nt,nt,nt,-89.2*
CC(/C=C/c1ccc2c(c1)OCO2)=N\NC(=O)C(O)c1ccccc1 (stereo unspecified),-20.2,-2.2%,16.2%,19.7%,5.4
COc1cccc(C(=O)NC(=S)Nc2ccc(N(C)C)cc2)c1,?,-12.0%,3.55µM*,?,?
O=C1C(C2=NC(C(=O)O)C3C(=O)N(c4ccccc4)C(=O)C23)=C(O)c2ccccc21 (stereo unspecified),11.6,-45.2%,11.2µM*,12.6µM*,-0.5
COC(=O)CCCn1cc(CN2CC(N(C)C)CS2(=O)=O)nn1 (stereo unspecified),0.1,nt,nt,nt,5.8
CC(C)(CCO)NC(=S)NC1CC2C=CC1C2 (stereo unspecified),4.9,4.5%,?,?,3.7
O=C(c1ccc(-n2cncn2)c([N+](=O)[O-])c1)N1CCN(S(=O)(=O)c2cccc(F)c2)CC1,1.0,nt,nt,nt,-1.2
CN1CCN(C(c2cccnc2)c2ccc3cccnc3c2O)CC1 (stereo unspecified),-90.1*,17.1%,1.9%,-4.7%,-81.1*
COc1ccc(C2=NOC(Cn3nc(-c4ccccc4C)cc3C(=O)O)C2)cc1 (stereo unspecified),3.8,nt,nt,nt,-22.9
NS(=O)(=O)c1ccc(NC(=S)NC(=O)c2ccc3c(c2)OCO3)cc1,0.9,3.6%,?,?,-0.3
COc1ccccc1/C=N/NC(=O)c1ccc(NC(=O)c2cccc([N+](=O)[O-])c2)cc1,nt,-4.1%,30.1%,0.3%,nt
C=C(C)COc1ccc(-c2nc(N)ncc2-c2ccc(OC)c(OC)c2)c(O)c1,-23.0,nt,-21.8%,-10.5%,-10.4
COc1ccccc1C(=O)NNC(=S)NC(=O)c1cc(OC)c(OC)c(OC)c1,-2.2,2.0%,?,17.6%,-15.2
Cc1cccc(CNc2ccnc(-c3ccc(C(=O)N(C)C)cc3)n2)c1,nt,nt,23.0%,-2.6%,nt
O=C(O)c1ccc(Nc2cc(Cl)c3nonc3c2[N+](=O)[O-])cc1,?,nt,12.6µM*,-26.1%,-7.5
CCCCCC(=O)NNC(=S)NC(=O)c1cccc([N+](=O)[O-])c1,-3.1,-20.1%,3.55µM*,5.01µM*,-1.1
CCn1c(SCC(=O)Nc2nccs2)nnc1-c1ccc(S(=O)(=O)N2CCCCCC2)cc1,-1.4,2.4%,-14.1%,4.9%,-11.2
CN1N=C(C(=O)Nc2ccc3c(c2)CCC3)CCC1=O,7.1,-0.6%,15.1%,?,11.0
CC(=O)N(/N=C1\Sc2ccccc2C1=O)c1cccc(C)c1,-28.1,1.1%,7.08µM*,?,-24.8
C=CCn1c(-c2ccc(OC)cc2)nc2ccccc21,-3.3,4.7%,?,0.1%,4.5
C/C=C/C(=O)[C@@H](C)[C@@H](/C=C/C[Si](C)(C)C)C(C)C,nt,nt,0.9%,-1.6%,nt
CC(=O)N1CCc2cc(S(=O)(=O)NCCC(=O)NCCc3ccc(C)cc3)ccc21,-0.5,-1.4%,?,3.55µM*,-1.1
SMILES,Six1-Eya2 inh,PKM2 act,RORgamma inh,VP16 counter,CtBP-E1A inh
Cc1[nH]c2ccccc2c1/C=N/NC(=S)NC(C)C,-22.8,2.8%,2.51µM*,7.08µM*,0.0
Fc1ccc2nc(Nc3nc4cc5c(cc4s3)OCCO5)sc2c1,8.4,-9.1%,11.2µM*,12.6µM*,-8.0
C(=N\n1cnnc1)/c1cccn1-c1ccccc1,-2.3,28.2µM*,15.6%,-11.7%,-8.0
Cc1ccc(CN(C)C(=O)C2CCCN2C(=O)c2cccs2)o1 (stereo unspecified),1.4,14.1µM*,1.6%,-15.5%,2.4
COc1ccc(-c2n[nH]c(=S)n2Cc2ccco2)cc1,-1.2,-5.8%,15.8µM*,?,6.2
Cc1ccc(OCC(=O)NC(=S)Nc2ccccn2)c(Br)c1,7.6,-22.8%,10µM*,11.2µM*,9.0
CCC(=O)NC(=S)Nc1cccc(NC(=O)c2ccccc2C)c1,5.1,-20.8%,?,-2.3%,-0.5
Fc1ccccc1Cc1noc(CN2CCC(OCc3cccnc3)CC2)n1,6.2,-1.4%,1.2%,-3.6%,2.0
COc1c(O)ccc(/C=N/NC(=O)c2ccc3c(c2)OCCO3)c1[N+](=O)[O-],-0.8,4.7%,1.12µM*,1.58µM*,-8.0
N#C/C(=C\c1ccc(N2CCOCC2)o1)c1nc2ccccc2[nH]1,-28.3,-7.1%,15.8µM*,0.0%,?
CCc1nnc(NC(=O)C2Cc3ccccc3CN2S(=O)(=O)c2cccs2)s1 (stereo unspecified),-21.6,-2.5%,-19.2%[0.365 µM],nt,-26.8
Cn1ncc(Cl)c1C(=O)NC(=S)Nc1sc2c(c1C#N)CCCCC2,-4.1,-0.8%,11.2µM*,?,-1.8
CCN(CC)/[N+]([O-])=N/Oc1cc(O/N=[N+](\[O-])N(C)C)c([N+](=O)[O-])cc1[N+](=O)[O-],nt,nt,?,-3.6%,nt
COCCN(C(=S)Nc1ccc(C(C)C)cc1)C(C)c1cccs1 (stereo unspecified),1.8,4.3%,3.55µM*,?,2.8
CCCCNC(=S)NNC(=O)c1csc(C)c1CC,-7.1,-6.9%,2.82µM*,-27.3%,-10.8
O=C(NC(=S)Nc1ccccc1N1CCCCC1)c1ccc(F)cc1Cl,-16.2,-6.5%,4.47µM*,3.16µM*,5.7
CCCc1ccc(S(=O)(=O)N2CCN(C(=O)CN3C(=O)NC(C)(C4CC4)C3=O)CC2)cc1 (stereo unspecified),0.1,nt,nt,nt,1.5
CCCC(C)c1nnc(NC(=O)c2cc(C(=O)OC)cc([N+](=O)[O-])c2)s1 (stereo unspecified),-4.2,0.2%,10µM*,15.8µM*,-7.3
CCOc1ccc(N)c(SSc2cc(OCC)ccc2N)c1,?,nt,7.94µM*,6.31µM*,nt
O=C1NC[C@H](Cc2ccccc2)N(C[C@@H]2CCCN2C[C@H](Cc2ccccc2)N2C[C@H](Cc3ccc(O)cc3)N(CCc3ccccc3)C(=O)C2=O)C1=O,-18.3,nt,nt,nt,-0.8
CCS(=O)(=O)N1Cc2ccccc2CC1C(=O)Nc1nc(C)cs1 (stereo unspecified),2.3,14.3%,-23.0%,-7.0%,11.6
O=c1oc2ccccc2cc1-c1cn2ccccc2n1,14.7,-65.7%,1µM*,2.24µM*,19.1
COc1cc(OC)cc(-c2nnc3n2N=C(c2cc(OC)ccc2OC)CS3)c1,nt,nt,15.2%,3.1%,nt
COc1cccc2c(SCC(=O)N/N=C/c3ccc(O)c(O)c3)cc(C)nc12,-71.3*,?,-16.0%,-14.2%,-74.3*
CCOC(=O)c1sc(NCc2ccco2)c(-c2nc3ccccc3s2)c1N,-29.8,-4.7%,19.4%,5.7%,-11.6
CCCN1CCN(C(=S)NCc2ccc(Cl)cc2)CC1,-2.6,-7.9%,-7.6%,-7.8%,-3.6
